This note sets out measurements from PubChem BioAssay (EPA / NIEHS).

Molecules are shown by their SMILES. Active and inactive are the calls of the source. How the source made its calls: active means hit-call score of the fitted dose curve at least 0.9, where 1 is the maximum; inactive means score below 0.9.

For orientation: AC50 means the concentration giving half of the maximal activity seen.

Read-out in this experiment: Transforming Growth Factor (TGFA), TGFA (gene 7039)
Nature of the experiment: LTEA_HepaRG_TGFA: Life Technologies and Expression Analysis (LTEA) Assay for Transforming Growth Factor (TGFA) using HepaRG (AID 2283532). To be noted: mRNA level, 48 h; actives raise or lower the signal. The procedure:
LTEA_HepaRG is a cell based, multiplexed-readout assay that uses HepaRG, a human liver cell line, with measurements taken at 48 hours after chemical dosing on a 96-well plate.LTEA_HepaRG_TGFA is one of 102 assay component(s) measured in the LTEA HepaRG cell culture assay. It is a marker of Cell proliferation, survival, death.Data from the assay component LTEA_HepaRG_TGFA was analyzed into 1 endpoint. This assay endpoint, LTEA_HepaRG_TGFA, was analyzed with bidirectional fitting relative to DMSO as the negative control and baseline of activity. Using a type of inducible reporter, measures of mRNA induction for gain or loss-of-signal activity can be used to understand regulation of transcription factor activity. To generalize the intended target to other relatable targets, this assay endpoint is annotated to the growth factor intended target family, where the subfamily is EGF-like domain.
A total of 1060 chemcials from the ToxCast library were tested in eight-point concentration-response experiments. Cell culture and cytotoxicity assays were conducted at Thermo Fisher Scientific's Custom Services facility (Madison, WI). A single lot of human HepaRG cells (Thermo Fisher Scientific, Frederick, MD) was used for the cell culture experiments. 96-well format collagen type I coated plates of human HepaRG cells were prepared using established methods. Briefly, cryopreserved HepaRG cells were thawed, plated at a density of approximately 100,000 cells/well in HepaRG Thaw, Plate, and General Purpose media (HPRG770, Thermo Fisher Scientific), and incubated for 48 hours. 0.5% DMSO was selected as vehicle control to balance the requisite need of DMSO in HepaRG cultures to maintain differentiation (for example, baseline metabolism, proportions of hepatocytes vs. cholangiocytes), while enabling further hepatic receptor pathway activation (for example, PXR and CAR) in response to chemical exposure. 48 hours after plating, the culture medium was replaced with HepaRG Serum-Free Incudtion Media. Cells were exposed to each test chemical in duplicate and maintained in CO2 incubators for another 48 hours. Chemical plates were thawed to room temperature and 200x concentrations of treatment groups were prepared. 8-point conentration-reponse curves were made with the highest exposure at 100 uM, followed by half-log dilutions, all in 0.5% DMSO. Each test plate contained variouse controls, induction positive controls (1mM phenobarbital), cytotoxicity positive controls ([…] aflatoxin B1), vehicle controls (0.5% DMSO), and total lysis controls (0.5% DMSO). Cell morphology images were taken using an Essen IncuCyte FLR automated microscope, with six 96-well plates imaged in about 24 minutes. Images were captured and exported and JPEG files. Spent culture media was transfered to black-well plates for the LDH assay, and remaining media was sorted at -80 C for later use. Cells were treated with RLT buffer and frozen until shipped for gene expression analysis. Total RNA was isolated from the cell suspension in 75 uL of Buffer RLT (Qiagen, Germantown, MD 20874) by Quintiles/Expression Analysis (Durham, NC) using a custom isolation procedure. Total RNA from each plate well was transferred to a preamplification plate. Fluidigm's 96.96 Dynamic ArrayTM (Fluidigm, Amsterdam, the Netherlands) technology was used for gene expression analyses by quantitative reverse transcription polymerase chain reaction (qRT-PCR, performed by Quintiles/Expression Analysis, Durham, NC)89. Standard TaqManTM Assays (Applied Biosystems/ThermoFisher Scientific, Foster City, CA) were used to assess the expression of 93 genes selected based on their selectivity and sensitivity to important hepatic receptors known to be modulated by environmental chemicals; importance in human hepatocyte functionality; and hepatotoxicity. […]
With `CCCCCCCC1CCC(=O)O1` (stereo not given), the result was inactive.

In the case of `NC(=O)NN=Cc1ccc([N+](=O)[O-])o1`, the AC50 was 196 nM (active).

For the molecule `OCC(CO)(CO)CO`, the molecule was classed as inactive.

`O=S(=O)(O)c1ccc(N=Nc2c(O)ccc3cc(S(=O)(=O)O)ccc23)cc1`: the outcome was inactive.

Consider `OC[C@H]1O[C@@H]2O[C@H]3[C@H](O)[C@@H](O)[C@@H](O[C@H]4[C@H](O)[C@@H](O)[C@@H](O[C@H]5[C@H](O)[C@@H](O)[C@@H](O[C@H]6[C@H](O)[C@@H](O)[C@@H](O[C@H]7[C@H](O)[C@@H](O)[C@@H](O[C@H]1[C@H](O)[C@H]2O)O[C@@H]7CO)O[C@@H]6CO)O[C@@H]5CO)O[C@@H]4CO)O[C@@H]3CO`, for which the call was inactive.

In the case of `CCCCCCCCCC`, the outcome was inactive.

`Cc1ncc([C@@H](CCCCCCc2ccc3c(n2)NCCC3)CC(=O)O)cn1`: the outcome was inactive.

Turning to `CC(C)CCCCCCOC(=O)C1CCCCC1C(=O)OCCCCCCC(C)C` (stereo not given), the outcome was inactive.

In the case of `Cc1ccc(S(=O)(=O)NC(=O)NN2CCCCCC2)cc1`, the call was inactive.

On to `Cn1cc[nH]c1=S`, for which the call was inactive.

Turning to `NC(N)=O`, the molecule was called inactive.

In the case of `OC(CCl)CCl`, the outcome was inactive.

In the case of `O=C(O)c1ccc2c(c1)nc(C(=O)NC1CCN(C3CC3)CC1)n2Cc1cc(-c2ccc(Cl)s2)on1`, the call was inactive.

With `CCOc1ccc2[nH]cc(C(=O)NCc3ccccc3)c(=O)c2n1`, the result was inactive.

For `NC(=O)N1c2ccccc2C=Cc2ccccc21`, the molecule was called inactive.

For `NC(=O)N(O)[C@@H]1COc2cc(OCc3ccccc3)ccc21`, the molecule was called inactive.

On to `C[C@]12C=CC(=O)C=C1CC[C@H]1[C@@H]3C[C@@H](O)[C@](O)(C(=O)CO)[C@@]3(C)C[C@H](O)[C@@]12F`, for which the molecule was called inactive.

Consider `COc1cc(C(C)C)c2c(c1)S(=O)(=O)N(COc1cc(=O)n3cccc(OCCN4CCCCC4)c3n1)C2=O`, for which the result was inactive.

With `COS(C)(=O)=O`, the molecule was classed as inactive.

Regarding `C=CN1CCCC1=O`, the call was inactive.

As to `CCCCCCCC/C=C\CCCCCCCC(=O)OC[C@@H](O)[C@H]1OC[C@H](O)[C@H]1O`, the result was inactive.

`c1ccc2ncccc2c1`: the outcome was inactive.

As for `c1ccc2cc3ccccc3cc2c1`, the call was inactive.

In the case of `C[C@@H](Oc1ccc(CNC(=O)c2cccnc2Oc2ccc3c(c2)OCO3)c(F)c1)C(=O)O`, the molecule was classed as inactive.

Consider `Cc1nc(-c2ccccn2)ncc1C(=O)Nn1cc(C)c2cc(F)ccc21`, for which the call was inactive.

Consider `O=S1(=O)CCCO1`, for which the call was inactive.

For `O=C(O)[C@H](O)[C@@H](O)C(=O)O`, the molecule was called inactive.

`OC[C@H]1O[C@@](CO)(O[C@H]2O[C@H](CO)[C@@H](O)[C@H](O)[C@H]2O)[C@@H](O)[C@@H]1O`: the outcome was inactive.

Consider `COCc1nnc(-c2ccc[n+]([O-])c2)n1-c1c(Cl)c(Cl)cc2[nH]c(=O)c(=O)[nH]c12`, for which the call was inactive.

For the molecule `OC(Cn1cncn1)(Cn1cncn1)c1ccc(F)cc1F`, the molecule was called inactive.

With `CC1(C)C(=O)N(Cl)C(=O)N1Cl`, the outcome was inactive.

On to `CCCCN1C(=O)[C@@H]([C@H](O)C2CCCCC2)NC(=O)C12CCN(Cc1ccc(Oc3ccc(C(=O)O)cc3)cc1)CC2`, for which the molecule was classed as inactive.

Regarding `CCCCC(CC)C(=O)OCCOCCOCCOC(=O)C(CC)CCCC` (stereo not given), the result was inactive.

Turning to `CC(C)CC(C)O` (stereo not given), the molecule was called inactive.

Turning to `O=c1[nH]cnc2c1ncn2[C@H]1CC[C@@H](CO)O1`, the result was inactive.

For `NNC(=O)c1ccncc1`, the molecule was called inactive.

Regarding `O=C(O)c1cccc(C[C@@H]2COc3ccc(OCc4nc5cc(F)ccc5s4)cc3[C@@H]2O)c1`, the outcome was inactive.

As to `CCc1cccc(CC)c1N`, the molecule was classed as inactive.

Regarding `CCCCCOC(C)=O`, the call was inactive.

For `CC(=O)c1ccccc1`, the call was inactive.
